Bioassay records as filed in PubChem.
GLS inh: glutaminase GLS (human) inhibition; AID 624170; 0.21% of 410,000 active; Potency, µM (titrated, usually from 45.5 µM), actives largely listed as inhibitors; GLS enzymatic activity, qHTS titration
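Two-point fluorescence kinetic (t0, 30 min RT) for hKGA; glutamate detected via glutamate oxidase–HRP–Amplex Red. Substrate: 1 mM L-glutamine solution; buffer 45 mM KH2PO4, pH 8.2.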
HP1b binding inh: blocks HP1-beta chromodomain binding to methylated histone tails | Potency, µM (series often up to 114 µM), actives largely listed as inhibitors | 0.56% of 390,000 active | AlphaScreen HP1-beta / biotin-H3K9me3 peptide binding; also: nearly all actives have a fitted effect of over 70% in size
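AlphaScreen: HP1-beta (50 nM) preformed 30 min with biotin-H3(1-18)K9me3 peptide (50 nM) in PBS pH 7.4, 0.01% Tween-20. Compound added for 30 min at RT, then streptavidin donor/nickel chelate acceptor beads (10 ug/mL) for 30 min.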
BAZ2B block: blocks human BAZ2B; AlphaScreen BAZ2B-H3K14Ac peptide displacement; Potency, µM (titrated, usually from 114 µM), hits mostly inhibitors; 4.4% of 360,000 active; AID 504333; also: nearly all actives have a fitted effect of over 60% in size
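Compounds, titrated to a top concentration of 110 uM, were incubated 30 min at room temperature with preformed BAZ2B/acetyl-K14 H3 peptide complex (50 nM each). Proximity signal was measured by AlphaScreen after 20 min with beads.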
JMJD2A Tudor: inhibitors of human JMJD2A Tudor domain. O75164. AlphaScreen JMJD2A-Tudor / H3K4me3 peptide binding. Potency, µM (highest dose often 114 µM), actives largely listed as inhibitors. 4.4% of 390,000 active; also: nearly all actives have a fitted effect of over 50% in size
G9a block: blocks human histone lysine methyltransferase G9a. G9a H3K9 monomethylation, AlphaScreen, 2 h. Potency, µM (titrated, usually from 102 µM), usual class: inhibitors. 8.8% of 350,000 active. AID 504332; also: nearly all actives have a fitted effect of over 75% in size
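Quantitative HTS format: methyltransferase activity on a biotin-tagged H3K9 peptide is measured by AlphaScreen, using a rabbit anti-monomethyl-H3K9 antibody with streptavidin donor and anti-IgG acceptor beads. Final levels are 20 nM enzyme, 500 nM peptide, 20 uM SAM; 2 h RT.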
L3MBTL1 block: L3MBTL1 (human) inhibition. AlphaScreen L3MBTL1–H3K9me1 peptide binding. Potency, µM (highest dose often 57.1 µM), hits mostly inhibitors. 0.66% of 230,000 active; also: nearly all actives have a fitted effect of over 60% in size
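First, the protein-peptide complex forms for 30 min at room temperature (L3MBTL1 50 nM, biotinylated H3K9me1 peptide 75 nM). Next, compounds are pin-transferred and incubated 30 min. Finally, AlphaScreen beads are added and read after 30 min.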
Numbers stand for hits; [ ] = another dose, or the depositor's remark. Sampled rows, rich in hits. Any-hit rate of the full collection: about 10%. Calls follow the shape of the dose curve; as a rule, active = well fitted curve in the direction sought with a large enough effect; inconclusive = small, poorly fitted or top-dose-only effect, or another doubt; inactive = no such curve, though single readings can be large; an effect the other way counts as inactive or inconclusive.

Screening CC(C)NC(=O)N1CCN(S(=O)(=O)c2ccc3c(ccn3C)c2)CC1 returned GLS inh inactive, HP1b binding inh inactive, BAZ2B block inactive, JMJD2A Tudor inactive and G9a block inactive.
Screening CC(=O)c1sc(C(=O)O)c(-c2ccco2)c1-c1ccco1 returned GLS inh 20µM, HP1b binding inh inactive, BAZ2B block inactive, JMJD2A Tudor inactive and L3MBTL1 block inconclusive.
CC(=O)N1CCCc2cc(S(=O)(=O)N3CCN(c4ccc(F)cc4)CC3)ccc21 was read as GLS inh inactive, HP1b binding inh inactive, BAZ2B block inactive, JMJD2A Tudor inactive and G9a block inactive.
`FC(F)(F)c1ccc(CN2CCN(Cc3ccco3)CC2)cc1` gave GLS inh inactive, HP1b binding inh inactive, BAZ2B block inactive, JMJD2A Tudor inactive, G9a block 50µM and L3MBTL1 block inactive.
`COC(=O)c1ccc(C2/C(=C(\O)c3ccc4c(c3)OCCO4)C(=O)C(=O)N2c2nnc(C)s2)cc1` (stereo not given) gave GLS inh inactive, HP1b binding inh inactive, BAZ2B block inactive, JMJD2A Tudor inactive and G9a block 45µM.
O=C(O)c1ccc(N2C(=O)/C(=C/c3ccc(-c4ccc([N+](=O)[O-])cc4)o3)C=C2c2ccccc2)cc1 was read as GLS inh inconclusive, HP1b binding inh 14µM, BAZ2B block 11µM, JMJD2A Tudor 7.9µM, G9a block 5.6µM and L3MBTL1 block inactive.
For Cc1ccsc1/C=N/Nc1ccc(C(=O)O)cc1 the results were GLS inh inactive, HP1b binding inh inactive, BAZ2B block inactive, JMJD2A Tudor inactive and G9a block inactive.
CCS(=O)(=O)NCC(c1ccco1)N1CCN(c2ccc(F)cc2)CC1 (stereo not given) was read as GLS inh inactive, HP1b binding inh inactive, BAZ2B block inactive, JMJD2A Tudor inactive, G9a block inactive and L3MBTL1 block inactive.
O=c1[nH]nc(SCc2ccccc2)c(=O)[nH]1 was read as GLS inh inactive, HP1b binding inh inactive, BAZ2B block inactive, JMJD2A Tudor inactive, G9a block inconclusive and L3MBTL1 block inactive.
`c1cc(N2CCCC2)ccc1C(c1nnnn1C1CCCCC1)N1CCOCC1` (stereo not given) gave GLS inh inactive, HP1b binding inh inactive, BAZ2B block inconclusive, JMJD2A Tudor inconclusive, G9a block 10µM and L3MBTL1 block inactive.
For O=c1c(S(=O)(=O)c2ccccc2)cn(Cc2ccccc2)c2cc(N3CCOCC3)c(F)cc12 the results were GLS inh inactive, HP1b binding inh inactive, BAZ2B block inactive, JMJD2A Tudor inactive and G9a block inactive.
Screening CS(=O)(=O)CCSc1ncccc1C(=O)NCc1cccs1 returned GLS inh inactive, HP1b binding inh inactive, BAZ2B block inactive, JMJD2A Tudor inactive, G9a block inactive and L3MBTL1 block inactive.
CCOC(=O)N1CCN(C(=S)NC(=O)c2nn(C)cc2Br)CC1 was read as GLS inh inactive, HP1b binding inh inactive, BAZ2B block inactive, JMJD2A Tudor inactive, G9a block inconclusive and L3MBTL1 block inactive.
Screening CN(C)c1ccc(C(=S)N2CCCCC2)cc1 returned GLS inh inactive, HP1b binding inh inactive, BAZ2B block inactive, JMJD2A Tudor inactive, G9a block inconclusive and L3MBTL1 block inactive.
For C#CCOCCOCCOCCNc1nc(N2CCN(C(=O)[C@H]([C@@H](C)CC)n3cc([C@@H](N)Cc4ccc(O)cc4)nn3)CC2)nc(N2CCN(C(=O)[C@H](CCCCN)n3cc([C@@H](N)C(C)CC)nn3)CC2)n1 (stereo not given in full) the results were GLS inh inactive, HP1b binding inh inactive, BAZ2B block 79.4µM, JMJD2A Tudor 50.1µM, G9a block inconclusive and L3MBTL1 block inactive.
`CCc1cc(C)cc(OCCNC(=O)c2ncn[nH]2)c1` gave GLS inh inactive, HP1b binding inh inactive, BAZ2B block 50µM, JMJD2A Tudor inconclusive, G9a block inactive and L3MBTL1 block inactive.
Screening CC(C)[C@H](NC(N)=O)C(=O)Nc1cccc(S(=O)(=O)N2CCOCC2)c1 returned GLS inh inactive, HP1b binding inh inactive, BAZ2B block inactive, JMJD2A Tudor inactive, G9a block 35.5µM and L3MBTL1 block inactive.
For COc1ccc(CN2CCc3c([nH]c4ccccc34)C2)c(OC)c1C the results were GLS inh inactive, HP1b binding inh inconclusive, BAZ2B block 44.7µM, JMJD2A Tudor 1.26µM, G9a block 31.6µM and L3MBTL1 block inactive.
COc1ccc2c(=O)c3c(=O)n(Cc4ccco4)c(-c4ccco4)nc3oc2c1 was read as GLS inh inactive, HP1b binding inh inactive, BAZ2B block inconclusive, JMJD2A Tudor inconclusive and G9a block 18µM.
For Cn1c(-c2csc(-c3ccccc3)n2)n[nH]c1=S the results were GLS inh inactive, HP1b binding inh inactive, BAZ2B block inactive, JMJD2A Tudor 28.2µM, G9a block inactive and L3MBTL1 block inactive.
COc1ccc2c(c1)sc(=N)n2C was read as GLS inh inactive, HP1b binding inh inactive, BAZ2B block inactive, JMJD2A Tudor inactive and G9a block 20µM.
Screening CN(C)C(=O)c1ccc(NC(=O)c2cc(-c3ccco3)nc3ccccc23)cc1 returned GLS inh inactive, HP1b binding inh inconclusive, BAZ2B block inactive, JMJD2A Tudor 39.8µM and G9a block inactive.
For CCc1cc(=O)oc2c(C)c(O)c(CN3CCCCC3)cc12 the results were GLS inh inactive, HP1b binding inh inactive, BAZ2B block inactive, JMJD2A Tudor 79µM, G9a block inactive and L3MBTL1 block inactive.
Screening Cc1ccc(CN2C(=O)c3ccccc3Sc3ccc(C(=O)NCc4ccco4)cc32)cc1 returned GLS inh inactive, HP1b binding inh inactive, BAZ2B block inactive, JMJD2A Tudor inactive and G9a block inactive.
Screening O=C(NCCS(=O)(=O)NCc1cccnc1)c1ccccc1 returned GLS inh inactive, HP1b binding inh inactive, BAZ2B block inactive, JMJD2A Tudor inactive, G9a block inactive and L3MBTL1 block inactive.
CC(=O)Nc1nc(CC(C)C)cc(-c2ccco2)c1C#N was read as GLS inh inactive, HP1b binding inh inactive, BAZ2B block inactive, JMJD2A Tudor inactive and G9a block 16µM.
C=CCN1CCN(C(c2ccccc2)c2nnnn2CCC(C)C)CC1 (stereo not given) was read as GLS inh inconclusive, HP1b binding inh inactive, BAZ2B block inconclusive, JMJD2A Tudor 3.16µM, G9a block 50.1µM and L3MBTL1 block inactive.
`CC(C)c1ccc(NC2CCCN(C(=O)c3ccsc3)C2)cc1` (stereo not given) gave GLS inh inactive, HP1b binding inh inactive, BAZ2B block inactive, JMJD2A Tudor inconclusive and G9a block inactive.
COc1cccc(-c2csc(NC(=O)Oc3ccccc3)n2)c1 was read as GLS inh inactive, HP1b binding inh inconclusive, BAZ2B block inconclusive, JMJD2A Tudor 89µM, G9a block inactive and L3MBTL1 block inactive.
`CCCc1cc(=O)oc2cc(C)c3c(-c4ccccc4)coc3c12` gave GLS inh inactive, HP1b binding inh inactive, BAZ2B block inactive, JMJD2A Tudor inactive and G9a block inactive.
Screening COc1cc(C2NC(=O)N(C)C3=C2C(=O)N(c2ccccc2)C3)ccc1O (stereo not given) returned GLS inh inactive, HP1b binding inh inactive, BAZ2B block inactive, JMJD2A Tudor inactive and G9a block inactive.
Cc1nc2ccc(NC(=S)N3CCN(c4ccccn4)CC3)cc2nc1C was read as GLS inh inactive, HP1b binding inh inactive, BAZ2B block inactive, JMJD2A Tudor inactive, G9a block inactive and L3MBTL1 block inactive.
